Screening results deposited in PubChem BioAssay by National Center for Advancing Translational Sciences (NCATS).
PNC assembly inh: blocks assembly of the perinucleolar compartment | activity change (PNC), negative = inhibition, % at 10 µM | actives 3.1% (n = 140,000) | PC3M PTB-GFP, PNC prevalence imaging, 16 h; stronger effect = lower value;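 active = readout at or below -70, meaning at least 70% loss of cells showing the perinucleolar compartment, a nuclear body marking cancer cells; inconclusive = readout between -30 and a set limit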
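Compounds are pinned in duplicate onto adhered PC3M cells stably expressing GFP-tagged PTB and incubated 16 h at 37 C. Cells are then fixed, nuclei stained with Hoechst, and PNC-positive cells counted.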
JMJD2E inh: inhibitors of human JMJD2E histone demethylase; B2RXH2; JMJD2E catalytic domain, FDH-coupled NADH fluorescence (FDH is formaldehyde dehydrogenase); Potency, µM (highest dose often 57.1 µM), actives largely listed as inhibitors; actives 1.6% (n = 230,000); AID 2147; also: nearly all actives have a fitted effect of over 50% in size
Target sequence (B2RXH2 1-337 limits assumed): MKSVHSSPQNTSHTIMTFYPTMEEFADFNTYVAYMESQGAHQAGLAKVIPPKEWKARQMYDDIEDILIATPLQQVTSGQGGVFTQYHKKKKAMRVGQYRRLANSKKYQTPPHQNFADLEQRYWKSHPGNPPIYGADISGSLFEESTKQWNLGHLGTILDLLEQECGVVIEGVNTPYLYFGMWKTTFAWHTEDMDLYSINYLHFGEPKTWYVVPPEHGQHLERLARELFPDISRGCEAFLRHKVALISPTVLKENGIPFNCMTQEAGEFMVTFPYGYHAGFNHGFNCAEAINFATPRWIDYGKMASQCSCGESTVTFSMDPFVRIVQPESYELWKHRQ
HPGD inh: blocks human HPGD enzyme activity; purified HPGD, NADH fluorescence kinetic, PGE2 substrate; Potency, µM, actives largely listed as inhibitors; actives 4.3% (n = 150,000); AID 894
Target sequence (P15428 whole entry, looked up): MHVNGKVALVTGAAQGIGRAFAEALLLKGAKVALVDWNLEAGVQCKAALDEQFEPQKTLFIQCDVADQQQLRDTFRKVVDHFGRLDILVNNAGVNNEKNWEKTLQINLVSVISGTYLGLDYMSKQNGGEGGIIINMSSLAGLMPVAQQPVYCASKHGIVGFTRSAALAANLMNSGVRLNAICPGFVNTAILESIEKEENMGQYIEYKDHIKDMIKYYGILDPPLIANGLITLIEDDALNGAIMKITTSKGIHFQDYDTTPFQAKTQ
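NADH formation kinetics: reaction with 30 uM PGE2 and 1 mM NAD+ (final), 20 nM enzyme, Tris-HCl pH 8 with Tween 20, after 15 min compound preincubation at room temperature. Fluorescence change, last versus first of five reads.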
ALDH1A1 block: blocks purified human ALDH1A1 activity. P00352. Purified ALDH1A1, NADH fluorescence, propionaldehyde substrate. Potency, µM (top dose mostly 75.3 µM), most hits filed as inhibitors. actives 7.3% (n = 220,000). AID 1030
Of the large screens only hits and unclear results are named; the others gave an inactive call; ! = not confirmed by another sample. A selection: hits, their analogues and other compounds. The true share with any hit is near 11%. Unless noted, calls follow the shape of the dose curve; as a rule, active = well fitted inhibition curve with a large enough effect (not every such curve was filed as active); inconclusive = small, poorly fitted or top-dose-only effect, or another doubt; inactive = no such curve, though single readings can be large or run the other way.

c1ccc(Cn2nnc3c(N4CCCC4)ncnc32)cc1	ALDH1A1 block inconclusive
CCCC(C(=O)NCC1CCCO1)N(Cc1ccco1)C(=O)CNS(=O)(=O)c1ccccc1 (centres undefined)	ALDH1A1 block 11.2µM
Cc1c(C=O)c2ccccc2n1CC(=O)N1CCc2ccccc2C1	none
NC(=O)Cn1cnc2nc3n(c2c1=O)CCC3	none (no result: PNC assembly inh, HPGD inh)
CCC(c1nnnn1C(C)(C)CC)N(CCCN1CCOCC1)Cc1cc2cccc(C)c2[nH]c1=O (centres undefined)	ALDH1A1 block inconclusive
O=C(Cn1cc(SCc2cccc(Cl)c2)c2ccccc21)N1CCOCC1	ALDH1A1 block 7.5µM
c1ccc(CN=C2NN=C(c3cc4ccccc4o3)CS2)cc1	HPGD inh 15.8µM, ALDH1A1 block 28.2µM
Cc1ccc(NC(=O)CCn2ccc([N+](=O)[O-])n2)nc1	ALDH1A1 block inconclusive
O=C(CN(c1cccc(C(F)(F)F)c1)S(=O)(=O)c1ccc(Cl)c([N+](=O)[O-])c1)NCc1ccc(F)cc1	ALDH1A1 block inconclusive
COc1ccc(-c2nc3ccccc3c(=O)n2CCCN2CCOCC2)cc1	PNC assembly inh inconclusive
CCOC(=O)c1c(-c2ccc(C)o2)csc1NC(=S)NC(=O)c1cccs1	HPGD inh inconclusive, ALDH1A1 block 18µM
COc1cc(/C=C/C(=O)c2ccc(NS(=O)(=O)c3ccc(C)cc3)cc2)ccc1OC(F)F	HPGD inh 16µM
Cc1nc2ccc(NC(=O)NCCCO)cc2s1	PNC assembly inh inconclusive, JMJD2E inh inconclusive
COCC(C)NC(=O)CSc1nnc(-c2cccc(S(=O)(=O)N3CCCCC3)c2)o1 (centres undefined)	none (no result: PNC assembly inh, HPGD inh)
Cc1ccc(-c2cccc(C3CC=CC4C3C(=O)N(Cc3ccccc3)C4c3ccc4ccccc4c3)c2)cc1 (centres undefined)	none (no result: PNC assembly inh, HPGD inh, ALDH1A1 block)
Cc1c(Cl)cnc(NC(=O)COC(=O)c2ccc3ncsc3c2)c1Cl	none
Cc1ccc(C(=O)Nc2sc(C)c(C)c2C(=O)c2ccccc2)cc1	HPGD inh 20µM, ALDH1A1 block 10µM
Cn1nnnc1SCc1cc(=O)n2ccsc2n1	none
O=c1cc(/N=C/c2coc3c(ccc4ccccc43)c2=O)[nH]c(=S)[nH]1	HPGD inh 2.2µM, ALDH1A1 block inconclusive
COc1ccc(Cc2nc(-c3ccc(NC(=O)c4cccnc4)cc3)no2)cc1	PNC assembly inh -126
COc1ccc(NCc2nc3ccccc3n2CCOc2ccc(C)cc2)cc1	PNC assembly inh -113
Cc1cc(NC(=O)/C=C/C(=O)N(CC(=O)NC2CCCC2)c2cccc3ccccc23)no1	ALDH1A1 block 2µM (no result: PNC assembly inh, HPGD inh)
Cc1ccc(CCc2nnc(SCC(=O)Nc3cc(Cl)ccc3Cl)n2-c2ccccc2)o1	ALDH1A1 block 25µM
CC(C)C(=O)NC(=S)/C=C1/N(C)c2ccccc2C1(C)C	ALDH1A1 block 8.9µM (no result: PNC assembly inh, HPGD inh)
CCOc1cc(/C=N\NC(N)=O)cc(Br)c1OC(C)C	PNC assembly inh -97
O=C(NCc1ccc2c(c1)OCO2)c1cccc(C(=O)NCc2ccc3c(c2)OCO3)c1	none
Cc1cccc2sc(NC(=O)CN3C(=O)c4ccccc4C3=O)nc12	PNC assembly inh inconclusive
Cc1cc(Nc2cc(Cl)cc(Cl)c2)nc(N)n1	none (no result: PNC assembly inh, HPGD inh)
O=C(Nc1ccc(Oc2cccc(C(F)(F)F)c2)nc1)c1cccs1	JMJD2E inh inconclusive (no result: PNC assembly inh, HPGD inh)
CC(=O)N(O)CCCCCNC(=O)CCC(=O)N(O)CCCCCNC(=O)CCC(=O)N(O)CCCCCN	JMJD2E inh 22µM
O=S(=O)(NCc1ccc(Cl)cc1Cl)c1ccc(N2CCOCC2)nc1	none (no result: PNC assembly inh, HPGD inh)
COC(=O)c1ccc(NC(=O)CSCC(=O)OCC(=O)c2ccc(Br)cc2)cc1	ALDH1A1 block 22.4µM
CCOC(=O)c1ccc(-n2c(=S)sc3c(=O)[nH]c(C)nc32)cc1	PNC assembly inh inconclusive, HPGD inh 6.31µM, ALDH1A1 block 7.08µM
N=C(N)c1ccc(N2CCN(C3CCN(CC(=O)O)CC3)CC2)cc1	none (no result: PNC assembly inh)
CC(C)NC[C@@H](O)COc1ccc(COCCOC(C)C)cc1	none (no result: PNC assembly inh)
O=C(/C=C/c1ccccc1)NCc1ccco1	ALDH1A1 block 6µM (no result: PNC assembly inh, HPGD inh)
CCN(CC)S(=O)(=O)c1ccc(C(=O)NCC(c2ccc(OC)cc2)N2CCOCC2)cc1 (centres undefined)	ALDH1A1 block 0.708µM (no result: PNC assembly inh, HPGD inh)
COc1ccc(-c2nc3ccccc3n2Cc2ccccc2)cc1	PNC assembly inh inconclusive, HPGD inh inconclusive, ALDH1A1 block inconclusive
CN(c1nc(-c2ccc(Br)cc2)cs1)C1CCS(=O)(=O)C1 (centres undefined)	none (no result: PNC assembly inh, HPGD inh)
CN1/C(=C\C(=O)c2cccnc2)C(C)(C)c2ccccc21	none
CCOC(=O)c1sc(-c2ccc(Cl)cc2Cl)nc1O	JMJD2E inh inconclusive (no result: PNC assembly inh, HPGD inh)
C=CCOc1ccc(C(=O)CC)cc1OC	JMJD2E inh inconclusive
Cc1sc2nc(SCC(=O)O)[nH]c(=O)c2c1C	JMJD2E inh inconclusive (no result: PNC assembly inh, HPGD inh)
CCCC/C=C/C(NC(=O)c1ccco1)c1ccccc1 (centres undefined)	JMJD2E inh inconclusive, ALDH1A1 block 3.5µM (no result: PNC assembly inh)
COCCOCC(O)CN1CCN(c2ccc(C)cc2)CC1 (centres undefined)	ALDH1A1 block 11µM
CC(=O)c1c(N2CCN(c3cccc(Cl)c3)CC2)nc(=S)n(-c2ccccc2)c1C	PNC assembly inh inconclusive
CN(C)c1ccc(NC(=O)Cn2cc3c(n2)CCCC3)cc1	none
CCN(CC)CCN1C(=O)C(O)=C(C(=O)c2cccs2)C1c1ccc(C)o1 (centres undefined)	PNC assembly inh inconclusive, ALDH1A1 block 22µM
Cc1ccccc1C=Nc1ccccc1C(N)=O	PNC assembly inh -86.0, HPGD inh inconclusive, ALDH1A1 block inconclusive
COc1cccc(-c2nccc(NCCc3c[nH]c4ccc(OC)cc34)n2)c1	none (no result: PNC assembly inh, JMJD2E inh, HPGD inh)
CCCCC1=CC2=CC(=O)C(C)(OC(=O)CC)C(=O)C2=CN1CCc1c[nH]c2ccccc12 (centres undefined)	none (no result: PNC assembly inh)
CN(C)c1ccc(C=NCC2(O)CCOC(C)(C)C2)cc1 (centres undefined)	ALDH1A1 block 0.45µM
O=C(c1ccco1)N1CCN(C(=O)c2cnn3c2NC(c2cccs2)CC3C(F)(F)F)CC1 (centres undefined)	none
C/C(=N\NC(=O)c1ccc(N(C)C)cc1)c1ccc(C)c(C)c1	ALDH1A1 block 14.1µM (no result: HPGD inh)
COc1ccc(CNC(=O)c2ccccc2[N+](=O)[O-])cc1	HPGD inh 11µM
O=C1Nc2ccccc2N=C(c2ccccc2)C1N1CCOCC1 (centres undefined)	PNC assembly inh inconclusive, ALDH1A1 block 22µM
CCOc1cccc(C(=O)NC(=S)Nc2cccc(C)c2)c1	ALDH1A1 block 8.9µM
COc1ccc(C(=O)Nc2ccccc2C(=O)NC(Cc2c[nH]c3ccccc23)C(=O)O)cc1 (centres undefined)	none (no result: PNC assembly inh, HPGD inh)
Cc1cc(=O)n2ccsc2n1	none
COC(=O)NC(CC(C)=O)c1ccco1 (centres undefined)	none (no result: PNC assembly inh, JMJD2E inh, HPGD inh)
Cn1c(NC(=O)COc2ccccc2)cc(=O)n(C)c1=O	ALDH1A1 block 25.1µM
COc1c(O)cc2oc3cc(O)c(CC=C(C)C)c(O)c3c(=O)c2c1CC=C(C)C	HPGD inh 28µM! (no result: PNC assembly inh)
O=C(NC(=S)Nc1nc2ccc(F)cc2s1)c1ccco1	none (no result: PNC assembly inh, HPGD inh)
